# Source: ChEMBL document CHEMBL4888484, “Replenishing the malaria drug discovery pipeline: Screening and hit evaluation of the MMV Hit Generation Library 1 (HGL1) against asexual blood stage Plasmodium falciparum ,using a nano luciferase reporter read-out” (2022)
# In all, about 4,800 compounds went through this assay and about 410 (8.5%) showed an effect of 50% or more. What follows is part of a selection rich in strong results, with near analogues and random picks from the rest.
# Tested on: Plasmodium falciparum
# Experiment: Confirmatory screen in NF54 pLDH assay, in single point, at 2uM, 72h
# Type: functional, Erythrocyte
# Conditions: timepoint 72 hour
row,SMILES,% Inhibition [%]
1,COCc1cnc(NC(=O)NC2(c3ncccn3)CCOCC2)s1,10
2,Cc1cc2[nH]ncc2cc1NC(=O)c1ccco1,9
3,Cc1nn(-c2ccccc2)c2c1[C@@H](c1ccc(C(F)(F)F)cc1)N(c1ccccc1)C(=O)N2,9
4,O=S(=O)(NC1CCCCC1)c1ccc(Cl)c(S(=O)(=O)NC2CCCCC2)c1,6
5,COc1ccc(CNCc2ccc(C)cc2)cc1Cn1ccnc1,69
6,CCOc1c(CNC(C)(C)CC(C)(C)C)cccc1OC,5
7,C[C@H](N)c1ccc(Nc2ncc3cc(-c4ccncc4)ccc3n2)cc1,101
8,O=C1NS(=O)(=O)c2cc(N3CCN(Cc4ccccc4)CC3)ccc21,8
9,Cc1cc(C)c(NC(=O)CN(C)C(=O)NCc2ccco2)c(C)c1,-8
10,O=S(=O)(c1ccc2ccccc2c1F)N1CC(CO)C1,-13
11,O=C(Nc1ccc(OC(F)F)cc1)c1cc(C2CC2)nc2c1c(C1CC1)nn2-c1ccccc1,-5
12,CC(C)N(CC(=O)Nc1nccs1)Cc1ccccn1,59
13,O=C(CCc1ccc(Cl)c(C(F)(F)F)c1)N1CC[C@H](N2CCc3ccccc3C2)C1,45
14,O=c1[nH]c2ccccc2nc1-c1cc(Br)ccc1NS(=O)(=O)c1cccc2nsnc12,3
15,COc1cc(N2CCn3c(nc4ccccc43)C2)ccc1NC(=O)c1ccc(C)cc1,-23
16,CCOC(=O)c1ncn(C2CCCCC2)c1N,10
17,O=C(Nc1nc(CCc2c[nH]c3ccccc23)n[nH]1)c1cccnc1,12
18,O=C1[C@@H]2CCCN2C(=O)N1Cc1ccnc(OC2CCOCC2)c1,-11
19,CN(C)c1nc(CN2CCC[C@H](c3n[nH]c(-c4ccccc4)n3)C2)ns1,2
20,CCOC(=O)C(C)NC(=O)C(C)NC(=O)c1ccc(F)c(C#N)c1 (centres undefined),7
21,O=S(=O)(c1ccc(Cl)cc1)N1CCC(c2cc(-c3cccc(C(F)(F)F)c3)[nH]n2)CC1,0
22,CCn1cc(C(=O)N(C2CCCCC2)C2CCCCC2)c(C)n1,-13

row,SMILES,% Inhibition [%]
1,FC(F)(F)c1nnc(NCc2cncs2)s1,-7
2,NS(=O)(=O)c1ccc(-c2noc(C3(c4cccc(F)c4)CCC3)n2)cc1,-9
3,CCc1nc2c(C(=O)N3CCOc4c(C)cc(C)cc43)ccnc2[nH]1,60
4,N#Cc1c(NC(=O)CN2CCC[C@@H]2CO)sc2c1CCCCC2,0
5,CO[C@@H](CNc1nc(C)c(S(N)(=O)=O)s1)c1ccc(F)cc1,-17
6,Cn1ncn(CC(=O)c2cccc(Cl)c2Cl)c1=O,-14
7,COc1ccc2nc(O)c(C(=O)Nc3ccc4c(c3F)CCNC4)cc2c1,101
8,O=S(=O)(c1ccc(F)c(Cl)c1)N1CC[C@H](Oc2ccncc2Cl)C1,89
9,Cc1cc(=O)[nH]c(-n2nc(C3CC3)cc2NC(=O)C(c2ccccc2)c2ccccc2)n1,87
10,COc1ccc(-c2cc3ncc(C(=O)c4cc(Cl)ccc4O)cn3n2)cc1,78
11,Cc1cc(C)n(CCC(=O)N2CC[C@H](c3nc(C4CCOCC4)no3)C2)n1,9
12,Cc1cccc(NC(=O)Nc2cc(F)c3[nH]c(=O)ccc3c2)c1,-7
13,Cc1cc(N2CC(OCc3ccccc3)C2)nc(Nc2cccc(O)c2)n1,96
14,Cc1cc(C)cc(CN2CCCN(c3ccc(C)cc3NC(=O)Cc3ccc(F)cc3)C2=O)c1,13
15,COc1cccc(CNCCCn2ccnc2)c1OCc1ccc(F)cc1,10
16,N#Cc1ccccc1OCc1csc(-c2ccccn2)n1,6
17,CCC(=O)Nc1ccc(Oc2c(C)c(C(=O)O)nn2-c2ccccc2CC)c(S(=O)(=O)NCC(C)C)c1,9
18,COC(=O)[C@](Nc1ccc(Oc2ccccc2)cc1)(c1cc(C)c(O)c(C)c1)C(F)(F)F,7
19,CC(C)CN1C(=O)CC[C@@H](C(=O)NCCCN2CCOCC2)[C@@H]1c1cccnc1,-17
20,O=C(NCCc1cccnc1)OCC(F)(F)F,-19
21,COc1ccc(C(=O)c2c[nH]c(C(=O)NC[C@H]3CCCO3)c2)cc1,3
22,Cc1nsc2ncn(C[C@H](O)COCc3ccco3)c(=O)c12,8

row,SMILES,% Inhibition [%]
1,Oc1ccc(-n2c(-c3ccccc3)ccc2-c2ccccc2)cc1,12
2,CCOC(=O)c1cnn(C)c1S(=O)(=O)N1CCCCC1,2
3,O=C(NC1CC1C1CCCCC1)N1CCS(=O)(=O)CC1 (centres undefined),-4
4,COc1cc(OC)cc(C2(O)CCN(C(=O)CCc3ccccc3F)CC2)c1,-20
5,COc1cccc(-c2cc3c(N4CCN(c5ccccn5)CC4)nccn3n2)c1,4
6,CC1CCCCC1OCCN1CCOCC1C(N)=O (centres undefined),7
7,Cc1ccc(C)c(NC(=O)N2CC(n3cnnc3-c3ccccc3)C2)c1,0
8,O=C(C[C@H](NCCO)C(=O)O)c1ccc2c(c1)CCCC2,2
9,COc1cc2c(cc1Cl)-n1cccc1C1(CCNCC1)N2,-15
10,CC1(C)COC(=O)[C@H]1OCN1CCCC1=O,-7
11,CCc1ccc(NC(=O)Cc2c(C)nc3nc(-c4ccccc4C)nn3c2C)cc1,3
12,COC(=O)C1C2CCC(C2)C1NC(=O)c1ccncc1 (centres undefined),2
13,CCOC(=O)C1CCC(CN(Cc2ccc(OC)cc2)S(=O)(=O)c2cc(C(=O)Nc3ccc(OCC)cc3)ccc2F)CC1 (centres undefined),6
14,C=CCNC(=NC)NC1CCN(c2cc(OC)cc(OC)c2)CC1,7
15,COc1c(Cl)cc(Cl)cc1C#N,-17
16,CN(Cc1ccc(F)cc1Cl)[C@H]1CCc2nnc(C3CCOCC3)n2CC1,-4
17,CC(C)(NC(=O)CC1(O)CCCCC1)C(=O)Nc1ccccc1,5
18,COc1ccc2cc3n(c2c1)C[C@](C(=O)NC1CCCCCC1)(c1ccccc1)N(Cc1ccccc1F)C3=O,-26
19,O=C(NC1CCCCCC1)c1cn(CC2(O)CCN(Cc3ccccc3)CC2)nn1,15
20,COc1ccc(CC[C@H](C)NC(=O)NCCCN2CCCC2=O)cc1,11
